Inconclusive results are not listed. Entries that show only a call come without a potency. Calls of active or inactive are those of the source. Unless noted, calls follow the shape of the dose curve; as a rule, active = well fitted curve in the direction sought with a large enough effect in the repeat runs; inconclusive = weak or mixed curves; inactive = no such curve, though single readings can be large; an effect the other way counts as inactive or inconclusive.
Tests used:
[1] = qHTS assay to identify small molecule antagonists of the estrogen receptor beta (ER-beta) signaling pathway - cell viability counter screen (AID 1259382);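 also: HEK293T cells carrying ER-beta-UAS-bla reporter stimulated with estradiol; series mostly up to about 92 µM; nearly all actives have a fitted effect of over 55% in size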
Method in brief: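 ER-beta-UAS-bla HEK293T cells in 2% charcoal-stripped FBS medium, treated with compound plus 1 nM 17-beta-estradiol for 16 h at 37C. Viability read by CellTiter-Glo luminescence after 30 min at room temperature in the same wells.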

[2] = qHTS assay to identify small molecule agonists or antagonists of the thyroid stimulating hormone receptor (TSHR) signaling pathway - wild type cell line counter screen (AID 1259384; calls by dose curve)
Method in brief: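 Wild-type HEK293 cells were plated 18 h at 37 C/5% CO2, pin-dosed with compound plus Ro20-1724 medium, held 30 min at room temperature, then given cAMP-d2 and anti-cAMP-cryptate; fluorescence was read after 1 h. Fifteen concentrations, triplicate.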

[3] = biological target: Thyrotropin receptor (Homo sapiens) (UniProt P16473); assay: qHTS assay to identify small molecule antagonists of the thyroid stimulating hormone receptor (TSHR) signaling pathway (AID 1259385; calls by dose curve; also: nearly all actives have a fitted effect of over 20% in size)
Chain of Thyrotropin receptor (Homo sapiens) (P16473 whole entry, looked up): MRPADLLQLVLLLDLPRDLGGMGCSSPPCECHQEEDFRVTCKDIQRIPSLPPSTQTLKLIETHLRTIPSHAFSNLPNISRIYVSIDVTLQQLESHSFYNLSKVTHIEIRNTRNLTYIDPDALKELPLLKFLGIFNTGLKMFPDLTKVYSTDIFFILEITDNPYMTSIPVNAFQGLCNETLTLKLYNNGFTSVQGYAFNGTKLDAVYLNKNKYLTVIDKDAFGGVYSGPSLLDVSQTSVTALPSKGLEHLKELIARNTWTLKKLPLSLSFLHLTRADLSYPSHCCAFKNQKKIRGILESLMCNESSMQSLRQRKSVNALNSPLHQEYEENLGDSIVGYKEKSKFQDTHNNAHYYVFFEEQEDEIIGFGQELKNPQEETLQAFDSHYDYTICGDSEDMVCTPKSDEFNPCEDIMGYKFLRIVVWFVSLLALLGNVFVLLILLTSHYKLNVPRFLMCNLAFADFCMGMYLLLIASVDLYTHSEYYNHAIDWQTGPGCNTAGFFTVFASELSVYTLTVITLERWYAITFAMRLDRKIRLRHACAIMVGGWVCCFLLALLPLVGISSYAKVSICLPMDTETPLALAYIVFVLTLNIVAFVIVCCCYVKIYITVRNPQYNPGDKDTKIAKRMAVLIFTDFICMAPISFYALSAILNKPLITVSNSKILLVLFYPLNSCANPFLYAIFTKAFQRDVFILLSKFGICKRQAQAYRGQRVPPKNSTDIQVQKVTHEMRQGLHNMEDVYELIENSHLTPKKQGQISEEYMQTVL
Method in brief: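 TSHR-HEK293 cells were plated and held 18 h at 37C/5% CO2, then given compound plus Ro20-1724 and stimulated with TSH at 1.5 ng/mL final. After 30 min at room temperature, cAMP was detected with cAMP-d2/anti-cAMP-cryptate (1 h) by fluorescence.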

[4] = qHTS assay to identify small molecule agonists of the estrogen receptor alpha (ER-alpha) signaling pathway in the presence of an antagonist - cell viability counter screen (AID 1259386);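 also: series mostly up to about 92 µM; cells exposed to compounds for 22 h at 37 °C before the viability read; nearly all actives have a fitted effect of over 30% in size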
Method in brief: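 Cell viability in VM7Luc4E2 cells (endogenous full-length ER-alpha) measured by CellTiter-Fluor fluorescence in the same wells as the luciferase screen. Cells pre-cultured 5 days in charcoal-stripped serum, then treated 22 h with compounds at 15 concentrations plus 10.0nM ICI-182,780.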

[5] = biological target: Progesterone receptor (Homo sapiens) (UniProt P06401); assay: qHTS assay to identify small molecule agonists of the progesterone receptor (PR) signaling pathway (AID 1346784; calls by dose curve; also: nearly all actives have a fitted effect of over 30% in size)
Chain of Progesterone receptor (Homo sapiens) (P06401 whole entry, looked up): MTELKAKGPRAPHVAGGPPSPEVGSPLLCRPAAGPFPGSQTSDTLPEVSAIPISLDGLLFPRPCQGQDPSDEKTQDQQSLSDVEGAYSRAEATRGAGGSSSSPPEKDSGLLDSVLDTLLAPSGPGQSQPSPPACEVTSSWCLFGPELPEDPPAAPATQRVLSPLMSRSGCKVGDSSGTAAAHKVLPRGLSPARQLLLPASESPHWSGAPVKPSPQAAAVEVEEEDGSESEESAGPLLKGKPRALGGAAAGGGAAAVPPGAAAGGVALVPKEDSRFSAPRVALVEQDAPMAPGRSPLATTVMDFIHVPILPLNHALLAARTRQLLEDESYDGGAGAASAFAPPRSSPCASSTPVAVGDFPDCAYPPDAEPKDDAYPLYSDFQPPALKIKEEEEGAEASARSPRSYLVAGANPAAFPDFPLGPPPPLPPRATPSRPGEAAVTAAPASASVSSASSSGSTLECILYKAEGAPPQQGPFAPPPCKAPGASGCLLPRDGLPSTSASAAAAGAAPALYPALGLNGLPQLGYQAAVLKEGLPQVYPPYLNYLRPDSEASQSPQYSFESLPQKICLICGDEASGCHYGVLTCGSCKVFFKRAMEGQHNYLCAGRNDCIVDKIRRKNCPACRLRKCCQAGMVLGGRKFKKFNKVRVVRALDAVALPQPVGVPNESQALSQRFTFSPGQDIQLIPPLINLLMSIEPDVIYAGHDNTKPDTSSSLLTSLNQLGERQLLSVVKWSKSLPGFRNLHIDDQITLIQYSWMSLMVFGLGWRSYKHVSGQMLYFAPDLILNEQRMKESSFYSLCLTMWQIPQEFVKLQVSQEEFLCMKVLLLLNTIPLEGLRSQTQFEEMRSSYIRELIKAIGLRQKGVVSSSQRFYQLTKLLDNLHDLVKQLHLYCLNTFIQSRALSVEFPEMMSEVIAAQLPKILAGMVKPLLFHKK
Method in brief: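 Beta-lactamase reporter read-out: after 16 hr compound treatment at 37C and a further 2 hr at room temperature with LiveBLAzer B/G FRET substrate, fluorescence was measured in PR-UAS-bla HEK 293T cells grown in 2% charcoal-stripped serum.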

[6] = biological target: Progesterone receptor (Homo sapiens) (UniProt P06401); assay: qHTS assay to identify small molecule antagonists of the progesterone receptor (PR) signaling pathway (AID 1346795; active = well fitted inhibition curve with a large enough effect in the signal ratio in the repeat runs, not every such curve was filed as active; the % refers to the signal ratio)
Method in brief: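 Read-out is fluorescence from the LiveBLAzer B/G FRET substrate, cleaved by a UAS-controlled beta-lactamase in PR-UAS-bla HEK293T cells after 16 hr exposure to compound plus 1 nM promegestone (final), followed by 2 hr at room temperature.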

[7] = qHTS assay to identify small molecule antagonists of the progesterone receptor (PR) signaling pathway - cell viability counter screen (AID 1346798); also: nearly all actives have a fitted effect of over 50% in size; also: potency is read from the fitted curve at half-maximal effect
Method in brief: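 HEK293T PR-UAS-bla, 2% charcoal-stripped FBS; 4 hr pre-plate; cpd + R5020, 16 h 37C; LiveBLAzer read first; then CellTiter-Glo 30 min RT, luminescence.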

[8] = qHTS assay to identify small molecule antagonists of the TGF-beta/Smad signaling pathway - cell viability counter screen (AID 1346824); also: nearly all actives have a fitted effect of over 50% in size
Method in brief: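 SBE-bla HEK 293T cells were plated overnight at 37 C, then given compounds in DMSO plus TGF-beta1 (added as 0.25 ng/mL solution) for 5 hr. After the bla read, CellTiter-Glo was added to the same wells and luminescence read after 30 min at room temperature.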

[9] = qHTS assay to identify small molecule agonists of the TGF-beta/Smad signaling pathway - cell viability counter screen (AID 1346829); also: top concentration of the series differs between compounds; nearly all actives have a fitted effect of over 45% in size
Method in brief: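 After overnight seating at 37 C and 5% CO2, reporter cells got compounds for 5 hr and FRET substrate for 2 hr; cell viability then came from CellTiter-Glo luminescence.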

[10] = qHTS assay to identify small molecule agonists of the TGF-beta/Smad signaling pathway (AID 1346859; active = well fitted activation curve with a large enough effect in the signal ratio in the repeat runs, not every such curve was filed as active; the % refers to the signal ratio; also: series mostly up to about 77 µM)
Method in brief: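 SBE-bla HEK 293T, 4,000 cells/well, plated o/n; cpd in DMSO, 5 hr, 37 C/5% CO2; B/G FRET substrate 2 hr RT; ex 405, em 460/530 nm.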

[11] = biological target: Thyrotropin-releasing hormone receptor (Homo sapiens) (UniProt P34981); assay: qHTS assay to identify small molecule antagonists of the thyrotropin-releasing hormone receptor (TRHR) signaling pathway (AID 1346877; active = well fitted inhibition curve with a large enough effect in the repeat runs, not every such curve was filed as active; also: series mostly up to about 51 µM)
Chain of Thyrotropin-releasing hormone receptor (Homo sapiens) (P34981 whole entry, looked up): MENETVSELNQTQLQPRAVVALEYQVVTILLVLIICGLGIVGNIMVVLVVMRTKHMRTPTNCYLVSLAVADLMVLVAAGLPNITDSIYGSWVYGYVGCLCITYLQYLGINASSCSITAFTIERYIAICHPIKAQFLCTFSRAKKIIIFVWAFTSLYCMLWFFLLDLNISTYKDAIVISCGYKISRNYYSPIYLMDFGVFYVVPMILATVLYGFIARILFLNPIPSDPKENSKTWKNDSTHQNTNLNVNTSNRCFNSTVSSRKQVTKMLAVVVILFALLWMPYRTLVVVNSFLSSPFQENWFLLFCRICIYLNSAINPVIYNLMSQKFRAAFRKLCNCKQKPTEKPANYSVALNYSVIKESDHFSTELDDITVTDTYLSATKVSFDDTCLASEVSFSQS
Method in brief: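 TRHR-expressing HEK293 cells loaded with calcium dye for 2 h at 37 C; compounds pre-incubated 5 min at room temperature before TRH challenge at 1 nM final. Intracellular calcium fluorescence read kinetically for 3 min; 15 concentrations in triplicate.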

[12] = biological target: Thyrotropin-releasing hormone receptor (Homo sapiens) (UniProt P34981); assay: qHTS assay to identify small molecule agonists of the thyrotropin-releasing hormone receptor (TRHR) signaling pathway (AID 1346891; calls by dose curve; also: series mostly up to about 58 µM)
Method in brief: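 Intracellular calcium rise, read as fluorescence every second for 3 min, served as the agonist signal in dye-loaded HEK293 cells expressing TRHR; each compound ran at 15 concentrations in triplicate.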

[13] = Human pregnane X receptor (PXR) small molecule agonists, qHTS cell viability counter screen (AID 1346977); also: nearly all actives have a fitted effect of over 50% in size
Method in brief: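 PXR-Luc HepG2, 2,000 cells/well, 5% charcoal-stripped FBS; 5hr settle; cpd 24hr, 37C/5% CO2; CellTiter-Fluor at 23hr, read 1hr later (fluorescence).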

[14] = Caspase-3/7 induction in HepG2 cells by small molecules, qHTS assay (AID 1346978); also: nearly all actives have a fitted effect of over 15% in size
Method in brief: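 Wild-type HepG2 cells (2,000/well) were settled 5 h at 37 C, 5% CO2, then exposed to compounds in DMSO for 17 h. Caspase-3/7 activity was read by luminescence 30 min after adding Caspase-Glo 3/7 reagent at room temperature.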

[15] = Caspase-3/7 induction in CHO-K1 cells by small molecules, qHTS cell viability counter screen (AID 1346979); also: nearly all actives have a fitted effect of over 35% in size
Method in brief: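 Cells (CHO-K1, wild type) are plated at 1,500 per well and incubated 5hr. Test compounds in DMSO are then pinned in, followed by 16hr at 37C and 5% CO2. Viability is read by CellTiter-Fluor fluorescence after 1hr.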

[16] = Caspase-3/7 induction in CHO-K1 cells by small molecules, qHTS assay (AID 1346980); also: nearly all actives have a fitted effect of over 15% in size
Method in brief: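 Wild-type cells were seeded at 1,500 per well and settled 5 hr at 37 C, 5% CO2, then exposed to DMSO-dissolved compounds for 17 hr. Caspase-Glo 3/7 reagent was added, and luminescence was read after 30min at room temperature.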

[17] = Caspase-3/7 induction in HepG2 cells by small molecules, qHTS cell viability counter screen (AID 1346981); also: series mostly up to about 92 µM; nearly all actives have a fitted effect of over 30% in size
Method in brief: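 Wild-type HepG2 cells, 2,000/well, settled 5 hr at 37 C, 5% CO2 before compound addition. Viability read by CellTiter-Fluor fluorescence, reagent added after 16 hr compound exposure, then 1 hr at 37C, in the same wells as the caspase read.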

[18] = qHTS assay to identify small molecule agonists of the progesterone receptor (PR) signaling pathway - cell viability counter screen (AID 1346799; calls by dose curve; also: nearly all actives have a fitted effect of over 45% in size; also: potency is read from the fitted curve at half-maximal effect)
Method in brief: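 Luminescence from CellTiter-Glo, added after the beta-lactamase FRET read in the same wells, gave cytotoxicity in PR-UAS-bla HEK293T cells treated with compounds for 16 hr at 37C.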

[19] = biological target: Estrogen receptor (Homo sapiens) (UniProt P03372); assay: qHTS assay to identify small molecule agonists of the estrogen receptor alpha (ER-alpha) signaling pathway in the presence of an antagonist (AID 1259383; calls by dose curve; also: top concentration of the series differs between compounds; nearly all actives have a fitted effect of over 15% in size)
Chain of Estrogen receptor (Homo sapiens) (P03372 whole entry, looked up): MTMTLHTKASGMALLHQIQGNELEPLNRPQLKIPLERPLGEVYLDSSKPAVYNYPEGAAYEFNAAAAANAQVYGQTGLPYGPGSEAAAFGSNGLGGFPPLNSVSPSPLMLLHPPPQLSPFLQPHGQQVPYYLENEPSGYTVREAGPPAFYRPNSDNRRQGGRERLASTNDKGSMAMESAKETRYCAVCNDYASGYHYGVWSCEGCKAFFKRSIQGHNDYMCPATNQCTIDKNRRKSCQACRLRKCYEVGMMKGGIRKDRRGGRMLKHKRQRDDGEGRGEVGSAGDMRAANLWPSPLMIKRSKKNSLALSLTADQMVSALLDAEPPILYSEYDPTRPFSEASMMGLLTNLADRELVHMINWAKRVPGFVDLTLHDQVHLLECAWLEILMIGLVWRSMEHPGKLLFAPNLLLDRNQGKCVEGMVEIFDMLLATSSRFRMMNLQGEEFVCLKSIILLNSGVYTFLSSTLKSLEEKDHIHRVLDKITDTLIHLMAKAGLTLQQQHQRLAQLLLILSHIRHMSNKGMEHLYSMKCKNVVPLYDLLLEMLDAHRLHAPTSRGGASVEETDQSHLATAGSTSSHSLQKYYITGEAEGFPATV
Method in brief: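 VM7Luc4E2 cells express endogenous full-length ER-alpha with an ERE-luciferase reporter and were hormone-deprived for 5 days. Compounds at 15 concentrations were added with 10.0nM ICI-182,780 for 22hr at 37C. Luminescence was read with ONE-Glo.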

Row | SMILES | outcome [1] | outcome [2] | outcome [3] | Potency [4] | Potency [5] | Potency [6] | Potency [7] | outcome [8] | outcome [9] | outcome [10] | outcome [11] | outcome [12] | Potency [13] | outcome [14] | Potency [15] | outcome [16] | Potency [17] | Potency [18] | outcome [19]
1 | C=C[C@@H](C)CCC=C(C)C | inactive | inactive | inactive | inactive | inactive | inactive | inactive | inactive | inactive | inactive | inactive | inactive | inactive | inactive | inactive | inactive | inactive |  | 
2 | CC(=O)OC(C)(C)Cc1ccccc1 | inactive | inactive | inactive | inactive |  | inactive |  | inactive | inactive | inactive |  |  | inactive | inactive | inactive | inactive |  | inactive | 
3 | FC(F)(F)c1ccc(Cl)cc1Cl | inactive | inactive | inactive | inactive |  | inactive | inactive | inactive | inactive | inactive | inactive | inactive | inactive | inactive | inactive | inactive | inactive | inactive | 
4 | CN(C)CCCNCCC#N | inactive |  |  | inactive | inactive | inactive |  |  | inactive | inactive | inactive | inactive | inactive | inactive | inactive | inactive | inactive | inactive | 
5 | Cc1ccc(S(=O)(=O)NC(=O)NC2CCCCCCC2)cc1 | inactive | inactive | inactive | inactive |  | inactive | inactive | inactive | inactive | inactive | inactive | inactive | inactive | inactive |  | inactive | inactive | inactive | 
6 | Cc1ccccc1N1CCN(CCc2nnc3n2CCCC3)CC1 | inactive | inactive | inactive | inactive |  | inactive | inactive | inactive | inactive | inactive | inactive | inactive | inactive | inactive | inactive | inactive | inactive |  | 
7 | C[C@H]1O[C@H](O[C@H]2[C@H](O)[C@@H](O)[C@@H](O[C@H]3[C@H](O)[C@@H](O)[C@H](O)O[C@@H]3CO)O[C@@H]2CO)[C@H](O)[C@@H](O)[C@@H]1N[C@H]1C=C(CO)[C@@H](O)[C@H](O)[C@H]1O | inactive |  |  | inactive | inactive | inactive | inactive | inactive | inactive | inactive | inactive | inactive | inactive | inactive | inactive | inactive | inactive | inactive | 
8 | CCOc1ccc(NC(=O)OC(C)C)cc1OCC | inactive |  |  | inactive | inactive | inactive |  | inactive | inactive | inactive | inactive | inactive | inactive | inactive | inactive | inactive | inactive |  | 
9 | CC(C)(C)NCCO |  |  |  | inactive | inactive |  | 30.6 µM (active) | inactive | inactive | inactive | inactive | inactive | inactive | inactive | inactive | inactive | inactive | 48.6 µM (active) | inactive
10 | CC(C)CCCCCCOC(=O)C1CCCCC1C(=O)OCCCCCCC(C)C (stereo not drawn) |  | inactive | inactive | inactive | inactive | inactive | inactive | inactive | inactive | inactive | inactive | inactive | inactive | inactive | inactive | inactive |  | inactive | inactive
11 | CCCCOC(=O)C(C)OC(=O)CCC (stereo not drawn) |  | inactive | inactive | inactive | inactive | inactive | inactive |  | inactive | inactive |  |  | inactive | inactive | inactive | inactive |  | inactive | inactive
12 | Nc1ccc(S(=O)(=O)NC(=O)c2ccccc2)cc1 |  | inactive | inactive | inactive | inactive | inactive |  | inactive | inactive | inactive | inactive | inactive | inactive | inactive | inactive | inactive |  | inactive | inactive
13 | F[Si-2](F)(F)(F)(F)F |  | inactive | inactive | inactive | inactive | inactive | inactive | inactive | inactive | inactive | inactive | inactive | inactive | inactive | inactive | inactive | inactive | inactive | inactive
14 | CCCCC(C)C(=O)O (stereo not drawn) |  | inactive | inactive | inactive |  | inactive | inactive | inactive | inactive | inactive |  |  | inactive | inactive | inactive | inactive |  | inactive | 
15 | CC1CCC(C(C)(C)S)C(=O)C1 (stereo not drawn) |  | inactive | inactive | inactive | inactive | inactive | inactive | inactive | inactive | inactive | inactive | inactive | inactive | inactive | inactive | inactive |  |  | inactive
16 | C[N+](C)(C)CC(O)CCl (stereo not drawn) |  | inactive | inactive | inactive | inactive | inactive | inactive | inactive | inactive | inactive |  |  | inactive | inactive | inactive | inactive | inactive | inactive | inactive

— PubChem BioAssay (Tox21)
